# DT40 TDP1 no CPT = qHTS for Inhibitors of human tyrosyl-DNA phosphodiesterase 1 (TDP1): qHTS in cells in absence of CPT; DT40 Tdp1-/- hTDP1 cells, no CPT, ATP luminescence, 48 h; AID 686978, 2013; 420,000 compounds, 15% hits; Potency, µM (titrated, usually from 46.2 µM), without a hit: top-dose activity change, negative = growth inhibition, usual class: inhibitors; further: potency means the concentration at half of the fitted maximal effect; on the % scale 0 is the no-effect control and ±100 the full control effect; nearly all actives have a fitted effect of over 55% in size
#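 Compound effects on proliferation are scored in DT40 Tdp1-/-;hTDP1 cells in the absence of CPT. ATP levels (CellTiter-Glo luminescence) are recorded after a ≥48 hr, 37 °C incubation.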
# D3 antag = qHTS of D3 Dopamine Receptor Antagonist: qHTS. D3R cells, DiscoveRx beta-arrestin luminescence, antagonist mode; stronger effect = lower value. max response, negative = inhibition, %. 360,000 compounds, 2.5% hits. AID 652054, 2013; in the data active means max response below about -50%; inconclusive means no clear call, values can overlap the other calls; further: on the % scale 0 is the no-effect control and ±100 the full control effect
# Target sequence (P35462 whole entry, looked up): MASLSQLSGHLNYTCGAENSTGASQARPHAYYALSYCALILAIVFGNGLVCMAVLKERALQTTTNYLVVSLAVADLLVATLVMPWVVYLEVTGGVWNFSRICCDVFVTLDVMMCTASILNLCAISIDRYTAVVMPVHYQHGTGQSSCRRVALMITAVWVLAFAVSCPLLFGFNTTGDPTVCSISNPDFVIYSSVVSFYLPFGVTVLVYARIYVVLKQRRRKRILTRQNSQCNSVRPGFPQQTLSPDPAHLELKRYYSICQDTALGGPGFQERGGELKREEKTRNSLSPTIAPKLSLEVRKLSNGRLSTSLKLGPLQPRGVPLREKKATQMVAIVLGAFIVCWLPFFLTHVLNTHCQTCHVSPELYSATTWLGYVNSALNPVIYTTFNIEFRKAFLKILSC
#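 Cells expressing the human receptor were seeded at 1500 cells/well, incubated overnight at 37 degrees C in 5% CO2, then exposed to library compounds with dopamine controls for 90 minutes at 37 degrees C before luminescent detection.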
# ClpP mod = qHTS Assay for Activators of ClpP; ATP-dependent Clp protease proteolytic subunit (Bacillus subtilis (strain 168)), P80244; purified B. subtilis ClpP, FRET peptide cleavage, 20 min; Potency, µM (doses to about 57.5 µM), for inactives: top-dose activity change, negative = active; 340,000 compounds, 1.9% hits; AID 651965, 2013; active means well fitted falling curve with a large enough effect; inconclusive means small, poorly fitted or top-dose-only effect; inactive means no such curve, though single readings can be large or run the other way; further: potency means the concentration at half of the fitted maximal effect; the source files actives as falling curves though it sought activators and does not explain the sign; nearly all actives have a fitted effect of over 65% in size
# Target sequence (P80244 whole entry, looked up): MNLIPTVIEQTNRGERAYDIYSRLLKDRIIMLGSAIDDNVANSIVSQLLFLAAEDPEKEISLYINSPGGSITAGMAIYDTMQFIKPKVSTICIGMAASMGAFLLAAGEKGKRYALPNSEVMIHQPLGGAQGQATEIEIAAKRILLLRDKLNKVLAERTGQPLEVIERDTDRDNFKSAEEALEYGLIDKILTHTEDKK
#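 Buffer: 100 mM Tris/HCl pH8, 100 mM KCl, 0.05% low protease BSA, 2.5% glycerol, 0.01% Tween-20. ClpP 10 microg/mL final; 20 min RT; delta FRET normalized to ADEP and DMSO controls.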
# D3 ag = qHTS of D3 Dopamine Receptor Agonist: qHTS; D(3) dopamine receptor (Homo sapiens), P35462; D3R DiscoveRx beta-arrestin cells, luminescence, 90 min; max activation, %; 410,000 compounds, 0.58% hits; in the data active means max activation above about 30%; further: 0% is about no effect
#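 Cells at 1500/well, incubated overnight, then treated with pinned compounds (dopamine as control) for 90 min at 37 degrees C. DiscoveRx reagent added for 30 - 60 minutes at room temperature; luminescence read.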
# IL1B secr inh = qHTS for Inhibitors of Inflammasome Signaling: IL-1-beta AlphaLISA Primary Screen. THP-1 LPS/ATP IL-1B secretion, AlphaLISA, 16 h; stronger effect = lower value. activity change, % at 57.5 µM. 360,000 compounds, 4.7% hits; in the data active means activity change below about -50%; inconclusive means mostly about -30% to -49%; further: on the % scale 0 is the no-effect control and ±100 the full control effect
#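 THP-1 cells pretreated 1 hr with compounds (up to 57.5 uM final), then stimulated with LPS (250 ng/mL final) plus ATP (1.25 mM final); secreted IL-1B measured by AlphaLISA after 16 hr, decreased signal indicating inhibition.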
# DT40 TDP1 CPT = qHTS for Inhibitors of human tyrosyl-DNA phosphodiesterase 1 (TDP1): qHTS in cells in presence of CPT; chicken DT40 Tdp1-/-;hTDP1 cells + 20 nM CPT, ATP luminescence, 48 h; Potency, µM (titrated, usually from 46.2 µM), without a hit: top-dose activity change, negative = growth inhibition, most hits filed as inhibitors; 420,000 compounds, 12% hits; further: potency means the concentration at half of the fitted maximal effect; on the % scale 0 is the no-effect control and ±100 the full control effect; nearly all actives have a fitted effect of over 55% in size
#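 Chicken DT40 Tdp1-/- cells stably complemented with human TDP1 were seeded at 400 cells/well in medium containing 20 nM camptothecin, exposed to pin-transferred compounds, and grown at 37 °C for at least 48 hr. Viability was read as ATP luminescence.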
# Numbers without * were called inactive; ? = inconclusive; nt = not tested or not shown; [ ] = remark or other dose. Most compounds without a hit are left out; they make up all but 21% or so of the library. Unless noted, the call rests on the fitted dose curve; in most records, active means well fitted inhibition curve with a large enough effect; inconclusive means small, poorly fitted or top-dose-only effect; inactive means flat fitted curve, though single readings scatter.
SMILES,DT40 TDP1 no CPT,D3 antag,ClpP mod,D3 ag,IL1B secr inh,DT40 TDP1 CPT
Cc1cc(CSC(=N)N)c(CSC(=N)N)cc1C,23µM*,-21,-1%,-4,-7,?
Cc1ccccc1C(=O)Nc1nnc(S(=O)(=O)N2CCc3ccccc32)s1,?,nt,1%,-2,nt,10%
Cc1c(C(=O)NCc2ccc(N(C)C)cc2)oc2c1-c1nn(Cc3cccc(Cl)c3)cc1CC2,?,nt,?,-6,nt,?
NC(=O)CC(NC(=O)c1cccc(Br)c1)c1ccc(NC2CCCCCCC2)c([N+](=O)[O-])c1 (stereo not drawn),16µM*,17,1%,6,0,?
COc1cccc(C(N)c2nc(-c3cc(F)cc(F)c3)cs2)c1 (stereo not drawn),?,0,1%,-11,37,?
CC(=O)N1CCc2c(sc3c2c(=O)n(-c2ccccc2)c(=O)n3Cc2cccc(C(F)(F)F)c2)C1,18µM*,nt,0%,-14,nt,16µM*
O=C(O)/C=C/C(=O)Nc1ccc(Oc2ccccc2)cc1,-12%,2,nt,-1,nt,-1%
CC[C@H](C)[C@@H](CO)NC(=O)[C@H]1O[C@@H](n2ccc(N)nc2=O)[C@H](O)[C@@H]1O,-7%,0,2%,-7,26,-11%
CC(C)Cc1nc2oc3c(NCC(C)O)ncnc3c2c2c1CCCC2 (stereo not drawn),15µM*,11,4%,5,0,?
COc1ccccc1N1CCN(C(=O)c2ccc(-c3ccc(Cl)cc3)o2)CC1,2.3µM*,33,-5%,-2,41,3.7µM*
COc1ccccc1CN1CCc2c([nH]c3ccccc23)C1,?,-90*,-17%,-6,8,?
CC(=O)c1cc(C#N)c(N2CCN(c3ccccc3)CC2)nc1C,-20%,-16,-1%,-2,-16,-26%
CCC(C)(C)NC(=O)C1CCC(CNS(=O)(=O)c2ccc3c(c2)CC(C)N3C(C)=O)CC1 (stereo not drawn),12µM*,nt,-4%,12,nt,16µM*
COc1ccc(NC(=O)CCNS(=O)(=O)c2cccc3nonc23)c(OC)c1,-14%,-19,0%,1,4,4%
COC(=O)c1ccc(NC(=O)[C@H](C)NC(N)=O)cc1,12%,5,0%,3,-15,4%
C=C1CCC(C2CC(=O)OC2=O)C(=O)CCC2C1CC2(C)C (stereo not drawn),-4%,nt,nt,nt,nt,9%
CCCN(CCC)C(=O)C1CCC(CNS(=O)(=O)c2cccc3nsnc23)CC1 (stereo not drawn),?,-2,-2%,-11,-5,?
Cc1ccc(C(=O)NNC(=O)CSc2nnc(-c3ccccc3)n2Cc2ccccc2)cc1,?,9,-1%,5,-9,?
CC1=NC(=O)C(N=Nc2ccccc2)N1c1ccccc1 (stereo not drawn),-14%,-58*,-14%,-3,4,-6%
Cn1c(=O)c2c(nc(NCCc3ccccc3)n2CC(=O)NCCc2ccccc2)n(C)c1=O,5%,20,0%,5,-6,-2%
COc1cc(CNC2CCCc3ccccc32)cc(OC)c1OC (stereo not drawn),21µM*,-11,-11%,-6,-13,?
CCc1ccc(/C=N/Nc2ncnc3nc[nH]c23)cc1,?,3,nt,6,76,?
COc1ccc(NC(=O)c2cc(SC)ccc2Cl)cc1,?,12,1%,-13,?,23µM*
Cc1ccc(C(=O)NCC(=O)N(C)CC(=O)Nc2c(Cl)cccc2Cl)s1,-15%,-25,-10%,-19,22,-39%
Nc1nc2c(F)cccc2s1,2%,19,-1%,5,28,-3%
SMILES,DT40 TDP1 no CPT,D3 antag,ClpP mod,D3 ag,IL1B secr inh,DT40 TDP1 CPT
COC(=O)CN1C(=S)N(c2ccc(Cl)cc2)C(=O)C1CC(=O)Nc1ccc(Cl)cc1 (stereo not drawn),?,81,0%,2,-1,-22%
N#Cc1c(-c2ccccc2)nc(-c2ccccc2)[nH]c1=O,7%,-58*,-4%,2,25,0%
O=C(c1ccc2c(=O)n3c(nc2c1)CCC3)N1CCN(S(=O)(=O)c2cccc(F)c2)CC1,-21%,1,nt,-4,23,?
CCOc1cc(N2CCOCC2)c(OCC)cc1NC(=O)COc1cccc(CC)c1,8.2µM*,41,2%,6,15,18µM*
CCCCCCCC/C=C\CCCCCCCC(=O)OCC(CO)OC(=O)CCCCCCC/C=C\CCCCCCCC (stereo not drawn),-7%[4.12 µM],nt,nt,nt,nt,-29%[4.12 µM]
Cc1c(C(=O)NC2CC2)oc2ccc(S(=O)(=O)N3CCCCCC3)cc12,?,17,1%,2,7,?
COc1cccc(-c2cnc(C(O)c3ccc(F)cc3C)[nH]2)c1 (stereo not drawn),-15%,0,-10%,-2,11,?
C[C@@H]1CCC(=O)N(CC[C@H](Sc2ccccc2)c2ccccc2)CC1,13µM*,6,-3%,-8,0,13µM*
COC(=O)[C@@]12C[C@@H](CC(=O)NCc3cccc4ccccc34)C(=O)N(CCc3ccc(OC)c(OC)c3)C1=CCC(C)(C)C2,?,6,-6%,0,-15,?
COc1ccc(C(=O)Nn2cc3c(c2-c2ccccc2)c(=O)n(C)c(=O)n3C)cc1,-5%,-27,-7%,4,0,-27%
Cc1ccc(NC(=O)c2c(C(F)(F)F)nn(C)c2SCc2ccc(Cl)cc2)cc1C,23µM*,17,-3%,-21,-21,26µM*
CCc1ccc(S(=O)(=O)N2CCCC(N3CCN(c4ccc(OC)cc4)CC3)C2)cc1 (stereo not drawn),?,4,-2%,-23,-16,?
COC(=O)CNC(c1ccccc1Cl)c1cc(Br)ccc1NS(=O)(=O)c1ccc(C)cc1 (stereo not drawn),16µM*,1,1%,-9,10,?
CCN(CC)S(=O)(=O)c1cccc(NC(=O)c2cccc(S(=O)(=O)N3CCCC3)c2)c1,16µM*,-26,-3%,-3,-1,?
CC(C)(C(N)=O)N1CCN(c2ncc(C(F)(F)F)cc2Cl)CC1,15µM*,3,0%,0,-20,15µM*
Cc1ccc(-n2ncc3c(NCc4cccnc4)ncnc32)c(C)c1,5.2µM*,18,-24%,6,-13,16µM*

# Screens (PubChem BioAssay)
